# Legend:
# [1] = target: Serine/threonine-protein kinase MARK2 (Homo sapiens) (UniProt Q7KZI7); conditions: at 1 µM
# [2] = target: PAS domain-containing serine/threonine-protein kinase (Homo sapiens) (UniProt Q96RG2); conditions: at 0.1 µM
# [3] = target: PAS domain-containing serine/threonine-protein kinase (Homo sapiens) (UniProt Q96RG2); conditions: at 1 µM
# [4] = target: Phosphorylase b kinase gamma catalytic chain, skeletal muscle/heart isoform (Homo sapiens) (UniProt Q16816); conditions: at 0.1 µM
# [5] = target: Phosphorylase b kinase gamma catalytic chain, skeletal muscle/heart isoform (Homo sapiens) (UniProt Q16816); conditions: at 1 µM
# [6] = target: T1, Phosphorylase b kinase gamma catalytic chain, liver/testis isoform (Homo sapiens) (UniProt P15735); conditions: at 0.1 µM
# T1 sequence (whole entry): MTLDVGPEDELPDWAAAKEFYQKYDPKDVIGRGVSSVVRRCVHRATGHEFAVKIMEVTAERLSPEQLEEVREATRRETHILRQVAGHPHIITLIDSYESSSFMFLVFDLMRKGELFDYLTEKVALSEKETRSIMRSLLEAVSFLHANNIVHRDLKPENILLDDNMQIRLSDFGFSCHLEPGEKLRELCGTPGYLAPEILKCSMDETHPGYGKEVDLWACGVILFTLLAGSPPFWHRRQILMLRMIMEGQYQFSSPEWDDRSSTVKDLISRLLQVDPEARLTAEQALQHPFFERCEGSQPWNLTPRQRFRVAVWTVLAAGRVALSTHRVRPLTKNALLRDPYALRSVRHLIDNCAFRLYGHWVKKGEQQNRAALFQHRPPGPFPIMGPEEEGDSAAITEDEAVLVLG
# [7] = target: T1, Phosphorylase b kinase gamma catalytic chain, liver/testis isoform (Homo sapiens); conditions: at 1 µM
# [8] = target: Serine/threonine-protein kinase pim-1 (Homo sapiens) (UniProt P11309); conditions: at 0.1 µM
# Chain of Serine/threonine-protein kinase pim-1 (Homo sapiens) (P11309 whole entry, looked up): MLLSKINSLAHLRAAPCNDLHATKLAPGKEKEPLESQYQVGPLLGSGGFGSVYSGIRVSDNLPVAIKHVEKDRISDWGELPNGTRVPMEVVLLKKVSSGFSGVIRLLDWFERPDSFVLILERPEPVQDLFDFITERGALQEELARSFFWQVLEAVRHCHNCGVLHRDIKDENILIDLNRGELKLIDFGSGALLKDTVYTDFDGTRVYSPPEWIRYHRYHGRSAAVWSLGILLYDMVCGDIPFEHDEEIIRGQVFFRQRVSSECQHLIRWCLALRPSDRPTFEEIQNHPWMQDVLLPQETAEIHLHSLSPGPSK
# [9] = target: Serine/threonine-protein kinase pim-1 (Homo sapiens) (UniProt P11309); conditions: at 1 µM
# [10] = target: Serine/threonine-protein kinase pim-2 (Homo sapiens) (UniProt Q9P1W9); conditions: at 0.1 µM
# Chain of Serine/threonine-protein kinase pim-2 (Homo sapiens) (Q9P1W9 whole entry, looked up): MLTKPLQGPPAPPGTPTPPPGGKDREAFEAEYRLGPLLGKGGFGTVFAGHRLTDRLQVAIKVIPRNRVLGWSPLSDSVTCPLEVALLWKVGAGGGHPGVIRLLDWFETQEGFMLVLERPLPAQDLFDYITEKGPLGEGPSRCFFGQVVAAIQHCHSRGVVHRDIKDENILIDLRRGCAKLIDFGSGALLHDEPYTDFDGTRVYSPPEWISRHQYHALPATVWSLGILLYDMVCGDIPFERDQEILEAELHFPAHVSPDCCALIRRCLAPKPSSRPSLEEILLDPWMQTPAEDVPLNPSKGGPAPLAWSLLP
# [11] = target: Serine/threonine-protein kinase pim-2 (Homo sapiens) (UniProt Q9P1W9); conditions: at 1 µM
# [12] = target: Serine/threonine-protein kinase pim-3 (Homo sapiens) (UniProt Q86V86); conditions: at 0.1 µM
# [13] = target: Serine/threonine-protein kinase pim-3 (Homo sapiens) (UniProt Q86V86); conditions: at 1 µM
# [14] = target: T2, MAP kinase-activated protein kinase 5 (Homo sapiens) (UniProt Q8IW41); conditions: at 0.1 µM
# T2 sequence (whole entry): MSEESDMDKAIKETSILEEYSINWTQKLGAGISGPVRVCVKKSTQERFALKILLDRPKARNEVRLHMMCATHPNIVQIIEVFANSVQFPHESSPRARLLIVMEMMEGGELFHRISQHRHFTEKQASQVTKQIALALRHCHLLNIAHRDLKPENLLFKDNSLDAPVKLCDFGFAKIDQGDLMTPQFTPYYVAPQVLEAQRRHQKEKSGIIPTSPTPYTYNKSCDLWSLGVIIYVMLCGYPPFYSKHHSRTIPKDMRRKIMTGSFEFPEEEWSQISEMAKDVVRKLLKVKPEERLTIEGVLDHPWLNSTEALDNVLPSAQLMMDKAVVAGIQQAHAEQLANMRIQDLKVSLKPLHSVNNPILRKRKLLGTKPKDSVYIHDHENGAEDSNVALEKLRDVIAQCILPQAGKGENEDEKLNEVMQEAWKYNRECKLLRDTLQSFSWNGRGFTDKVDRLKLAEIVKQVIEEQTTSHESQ
# [15] = target: T2, MAP kinase-activated protein kinase 5 (Homo sapiens); conditions: at 1 µM
# [16] = target: Serine/threonine-protein kinase SIK1 (Homo sapiens) (UniProt P57059); conditions: at 0.1 µM
# Chain of Serine/threonine-protein kinase SIK1 (Homo sapiens) (P57059 whole entry): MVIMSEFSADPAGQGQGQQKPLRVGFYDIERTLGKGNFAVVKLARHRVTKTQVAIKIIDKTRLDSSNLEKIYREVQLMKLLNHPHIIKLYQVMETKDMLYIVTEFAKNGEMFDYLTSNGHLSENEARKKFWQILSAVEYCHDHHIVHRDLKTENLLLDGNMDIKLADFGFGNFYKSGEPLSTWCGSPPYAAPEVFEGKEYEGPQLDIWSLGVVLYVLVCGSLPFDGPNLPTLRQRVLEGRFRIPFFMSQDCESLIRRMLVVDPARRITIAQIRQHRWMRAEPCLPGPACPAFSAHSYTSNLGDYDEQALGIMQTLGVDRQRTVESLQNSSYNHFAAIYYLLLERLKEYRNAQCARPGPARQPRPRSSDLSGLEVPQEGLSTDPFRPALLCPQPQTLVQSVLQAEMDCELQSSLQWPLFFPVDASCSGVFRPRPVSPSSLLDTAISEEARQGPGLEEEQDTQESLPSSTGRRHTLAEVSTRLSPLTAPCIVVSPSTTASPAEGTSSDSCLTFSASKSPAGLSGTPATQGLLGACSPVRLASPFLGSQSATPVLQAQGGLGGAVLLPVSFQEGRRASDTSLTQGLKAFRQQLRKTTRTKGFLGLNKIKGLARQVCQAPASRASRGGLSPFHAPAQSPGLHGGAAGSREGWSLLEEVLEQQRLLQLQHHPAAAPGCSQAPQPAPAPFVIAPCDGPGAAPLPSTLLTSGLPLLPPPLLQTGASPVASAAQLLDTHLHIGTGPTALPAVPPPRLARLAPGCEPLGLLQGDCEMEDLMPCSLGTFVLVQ
# [17] = target: Serine/threonine-protein kinase SIK1 (Homo sapiens) (UniProt P57059); conditions: at 1 µM
# [18] = target: Serine/threonine-protein kinase SIK2 (Homo sapiens) (UniProt Q9H0K1); conditions: at 0.1 µM
# Chain of Serine/threonine-protein kinase SIK2 (Homo sapiens) (Q9H0K1 whole entry, looked up): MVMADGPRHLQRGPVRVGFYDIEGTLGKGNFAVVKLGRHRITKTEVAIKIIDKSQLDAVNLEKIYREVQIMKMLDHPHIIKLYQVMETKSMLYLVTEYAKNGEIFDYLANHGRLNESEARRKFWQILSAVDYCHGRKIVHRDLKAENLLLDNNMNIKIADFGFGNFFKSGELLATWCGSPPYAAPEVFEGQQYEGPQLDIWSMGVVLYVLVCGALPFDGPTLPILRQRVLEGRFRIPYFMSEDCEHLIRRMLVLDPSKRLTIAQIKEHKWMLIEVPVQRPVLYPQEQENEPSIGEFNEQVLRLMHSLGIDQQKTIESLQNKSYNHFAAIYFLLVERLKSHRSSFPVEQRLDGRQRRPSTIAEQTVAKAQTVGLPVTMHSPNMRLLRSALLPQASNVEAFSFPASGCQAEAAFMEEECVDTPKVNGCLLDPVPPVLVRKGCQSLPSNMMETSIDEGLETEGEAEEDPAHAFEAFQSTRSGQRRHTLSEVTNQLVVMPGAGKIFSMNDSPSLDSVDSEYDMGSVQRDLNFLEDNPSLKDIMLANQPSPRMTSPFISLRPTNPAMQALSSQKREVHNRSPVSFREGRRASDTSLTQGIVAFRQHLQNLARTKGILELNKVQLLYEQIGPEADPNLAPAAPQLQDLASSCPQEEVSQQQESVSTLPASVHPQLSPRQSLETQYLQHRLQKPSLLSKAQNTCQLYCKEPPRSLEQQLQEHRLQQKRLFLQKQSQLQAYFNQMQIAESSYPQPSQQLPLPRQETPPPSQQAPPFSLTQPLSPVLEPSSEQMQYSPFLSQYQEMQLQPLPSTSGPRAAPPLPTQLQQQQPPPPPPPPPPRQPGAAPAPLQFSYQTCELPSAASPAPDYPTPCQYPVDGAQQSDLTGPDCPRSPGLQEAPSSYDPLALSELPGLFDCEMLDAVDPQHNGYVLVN
# [19] = target: Serine/threonine-protein kinase SIK2 (Homo sapiens) (UniProt Q9H0K1); conditions: at 1 µM
# [20] = target: T3, Serine/threonine-protein kinase TBK1 (Homo sapiens) (UniProt Q9UHD2); conditions: at 0.1 µM;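 also: values are the mean TBK1 inhibition, taken from the GSK PKIS screening data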
# T3 sequence (whole entry): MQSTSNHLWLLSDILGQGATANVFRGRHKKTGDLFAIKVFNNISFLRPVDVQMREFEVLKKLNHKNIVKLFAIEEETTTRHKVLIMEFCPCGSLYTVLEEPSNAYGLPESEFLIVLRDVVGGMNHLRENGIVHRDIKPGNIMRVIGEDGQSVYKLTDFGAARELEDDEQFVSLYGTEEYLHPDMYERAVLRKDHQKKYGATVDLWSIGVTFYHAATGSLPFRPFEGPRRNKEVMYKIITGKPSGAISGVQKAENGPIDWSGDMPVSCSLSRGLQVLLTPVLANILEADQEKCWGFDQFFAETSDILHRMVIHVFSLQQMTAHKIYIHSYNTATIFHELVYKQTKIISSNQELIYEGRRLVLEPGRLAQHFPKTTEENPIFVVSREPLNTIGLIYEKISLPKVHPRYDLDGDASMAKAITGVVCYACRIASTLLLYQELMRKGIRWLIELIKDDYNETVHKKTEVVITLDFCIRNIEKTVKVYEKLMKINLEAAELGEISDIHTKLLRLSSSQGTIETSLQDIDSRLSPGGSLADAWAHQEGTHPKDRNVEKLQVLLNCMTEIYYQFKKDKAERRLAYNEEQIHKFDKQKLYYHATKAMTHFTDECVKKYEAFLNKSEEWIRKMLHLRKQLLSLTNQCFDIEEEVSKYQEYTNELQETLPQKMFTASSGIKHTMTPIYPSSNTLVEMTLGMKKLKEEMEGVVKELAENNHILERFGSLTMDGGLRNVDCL
# Chain of Serine/threonine-protein kinase MARK2 (Homo sapiens) (Q7KZI7 whole entry, the tested form may be a part): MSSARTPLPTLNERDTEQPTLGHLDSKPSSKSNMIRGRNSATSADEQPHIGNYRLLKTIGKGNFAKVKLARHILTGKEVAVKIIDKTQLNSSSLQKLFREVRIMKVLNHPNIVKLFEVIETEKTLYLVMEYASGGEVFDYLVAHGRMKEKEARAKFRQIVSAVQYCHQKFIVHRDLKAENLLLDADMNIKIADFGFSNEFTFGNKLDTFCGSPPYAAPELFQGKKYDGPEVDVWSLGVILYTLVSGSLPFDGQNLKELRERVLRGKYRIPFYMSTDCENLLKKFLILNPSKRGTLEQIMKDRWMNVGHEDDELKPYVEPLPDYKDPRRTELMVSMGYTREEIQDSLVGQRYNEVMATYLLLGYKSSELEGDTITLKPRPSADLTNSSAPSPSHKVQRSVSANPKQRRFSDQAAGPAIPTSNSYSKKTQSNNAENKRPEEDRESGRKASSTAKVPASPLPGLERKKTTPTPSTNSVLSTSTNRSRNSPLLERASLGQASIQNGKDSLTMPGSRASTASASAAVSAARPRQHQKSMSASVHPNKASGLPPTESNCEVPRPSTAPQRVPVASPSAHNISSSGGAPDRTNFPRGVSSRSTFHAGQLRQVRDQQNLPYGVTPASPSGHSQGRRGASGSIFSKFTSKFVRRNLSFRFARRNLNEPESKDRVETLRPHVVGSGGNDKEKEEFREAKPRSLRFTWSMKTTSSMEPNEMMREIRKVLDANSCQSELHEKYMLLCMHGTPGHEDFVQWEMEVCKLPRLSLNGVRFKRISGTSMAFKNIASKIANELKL
# Chain of PAS domain-containing serine/threonine-protein kinase (Homo sapiens) (Q96RG2 whole entry, the tested form may be a part, canonical isoform): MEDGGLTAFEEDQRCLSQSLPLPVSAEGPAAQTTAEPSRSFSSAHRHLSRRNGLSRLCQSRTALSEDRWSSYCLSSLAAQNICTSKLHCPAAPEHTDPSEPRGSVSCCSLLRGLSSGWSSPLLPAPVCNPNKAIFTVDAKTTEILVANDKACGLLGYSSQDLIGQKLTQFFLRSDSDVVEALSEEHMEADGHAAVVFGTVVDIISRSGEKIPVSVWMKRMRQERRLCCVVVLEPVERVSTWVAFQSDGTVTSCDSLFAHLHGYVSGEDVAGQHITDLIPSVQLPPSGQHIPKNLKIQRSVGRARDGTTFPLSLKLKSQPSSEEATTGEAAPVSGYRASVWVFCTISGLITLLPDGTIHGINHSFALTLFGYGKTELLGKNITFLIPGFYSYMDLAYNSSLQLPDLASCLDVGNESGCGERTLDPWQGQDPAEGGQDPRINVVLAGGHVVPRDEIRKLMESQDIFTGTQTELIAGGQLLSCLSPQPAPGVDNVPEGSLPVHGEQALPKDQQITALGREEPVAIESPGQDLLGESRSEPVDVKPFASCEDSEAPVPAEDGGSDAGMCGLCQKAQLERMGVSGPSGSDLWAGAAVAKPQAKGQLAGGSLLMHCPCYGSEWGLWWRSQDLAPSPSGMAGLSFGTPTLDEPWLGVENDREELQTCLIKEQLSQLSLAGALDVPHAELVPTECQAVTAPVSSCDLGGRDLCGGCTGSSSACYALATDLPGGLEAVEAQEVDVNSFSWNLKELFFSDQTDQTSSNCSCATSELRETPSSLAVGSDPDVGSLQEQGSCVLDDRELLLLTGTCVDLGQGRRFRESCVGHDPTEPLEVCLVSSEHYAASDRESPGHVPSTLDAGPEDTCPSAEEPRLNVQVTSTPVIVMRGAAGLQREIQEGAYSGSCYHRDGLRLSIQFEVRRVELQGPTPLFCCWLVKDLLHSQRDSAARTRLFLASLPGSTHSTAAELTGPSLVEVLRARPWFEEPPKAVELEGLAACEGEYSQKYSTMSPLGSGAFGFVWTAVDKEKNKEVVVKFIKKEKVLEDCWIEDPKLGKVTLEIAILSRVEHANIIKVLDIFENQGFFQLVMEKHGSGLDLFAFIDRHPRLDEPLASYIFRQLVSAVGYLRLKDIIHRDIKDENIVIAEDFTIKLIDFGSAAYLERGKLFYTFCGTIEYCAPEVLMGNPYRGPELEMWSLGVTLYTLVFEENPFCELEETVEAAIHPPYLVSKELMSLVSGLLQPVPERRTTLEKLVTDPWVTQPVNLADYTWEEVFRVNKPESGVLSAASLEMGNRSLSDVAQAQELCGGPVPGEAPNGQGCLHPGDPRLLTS
SMILES,inhibition [1] [%],inhibition [2] [%],inhibition [3] [%],inhibition [4] [%],inhibition [5] [%],inhibition [6] [%],inhibition [7] [%],inhibition [8] [%],inhibition [9] [%],inhibition [10] [%],inhibition [11] [%],inhibition [12] [%],inhibition [13] [%],inhibition [14] [%],inhibition [15] [%],inhibition [16] [%],inhibition [17] [%],inhibition [18] [%],inhibition [19] [%],inhibition [20] [%]
Cc1cccc(-c2n[nH]cc2-c2ccc3ncccc3n2)n1,-0.03,-0.24,1.18,1.19,2.02,-0.65,-0.32,-0.24,0.02,0.22,-0.16,-1.47,-1.14,0.08,0.05,-0.73,3.97,3.18,13.8,-2.48
COc1ccc(-c2ccncc2)cc1C(N)=O,0.17,-0.78,-0.33,2.55,3.87,5.73,5.45,0.06,2.13,-0.49,-0.52,-0.49,3.33,1.23,1.1,3.59,9.53,3.27,4.53,2.55
Cc1ccc(C(=O)NC2CCCCC2)cc1-c1ccc(C(=O)NCC2CC2)cc1,0.99,1.33,-0.83,0.53,-0.89,3.98,1.55,-0.39,0.56,1.02,1.66,22.2,-1,0.69,-0.72,3.08,8.02,2.73,1.96,1.75
O=C1Nc2ccc(C(=O)c3ccco3)cc2C1=Cc1cc(Cl)c(O)c(Cl)c1,8.29,-0.44,-0.13,2.98,9.29,3.61,2.94,3.39,31.8,2.1,17.9,12,53.4,1.97,8.16,4.01,10.6,10.5,6.6,4.59
COc1cccc(-n2ncc3c(N/N=C/c4cccc(F)c4)ncnc32)c1,2.5,-0.33,-1.6,5.06,9,2.06,1.7,-0.24,0.52,-3.26,-2.82,-0.58,-0.78,0.63,0.71,5.56,11.9,5.11,14.4,1.92
COc1ccc2cc(-c3c(-c4ccncc4)nc(-c4ccc([S+](C)[O-])cc4)n3C)ccc2c1 (centres undefined),2.02,0.01,-1.68,2.27,–,4.08,1.1,-0.22,0.54,-0.02,0.99,-1.77,-3.85,0.94,-0.4,2.62,1.89,0.52,5.27,-2.09
Nc1nc(-c2ccccn2)c(-c2ccc3ncccc3n2)s1,1.77,-0.2,-0.49,0.58,4.27,4.79,5.31,0.81,2.21,-0.67,0.01,0.6,2.63,1.31,1.64,4.91,3.52,4.07,4.74,2.8

# From ChEMBL document CHEMBL1961873, “Compounds: GSK PKIS; Assays: Nanosyn kinase panel” (2012)
